Source: the supplement of paper PMC11417369
The full ranking holds about 25,000 sequences; the median of “ln(normalized median fluorescence intensity)” is about 7.1, and the highest 2% start at about 10. The list comes from a sample in which the highest values are over-represented; it also holds similar and randomly drawn sequences.

What follows are sequences tested on PfSIP2 AP2 domain 1 (GST-tagged) (assay: gcPBM binding intensity (ln(normalized median fluorescence intensity)); higher = stronger DNA binding).
In short: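 For binding intensity, the highest Masliner-normalised natural-log median intensity across replicate spots of either probe orientation was taken. Protein bound to the array was stained with Alexa488 anti-GST antibody and scanned at 488 nm. The protein, GST-tagged P. falciparum DNA-binding domains from E. coli at about 25 μg on average, had been applied for 1 h to an Agilent 4 × 180k array of primer-extended double-stranded 36-bp intergenic genomic probes and negative controls.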

Row | Sequence | gcPBM binding intensity (ln)
1 | TATAAATTTTGTTTAGCACACACACCGACATACATA [CACACA_site9033] | 7.28
2 | ATGAAATTTATATCATGTACATACAAGAGAAAAAAA [XGTACX_site3326] | 7
3 | ACATATATATATATTACACACACACTAATAAAATAA [CACACA_site7920] | 7.24
4 | AAAAAAAGAATGTGAACACACACATTGAATATAATT [CACACA_site8341] | 6.79
5 | GCACTAAAAAAATAAACACACAGATTTATATAATAT [CACACA_site1381] | 6.83
6 | TGTGCACATAATTAGTGTACATTTTTTATTTAGACA [XGTACX_site317] | 10.9
7 | ATATATATATTATATGCACACTAATAAGACTATTTA [CACACA_site5880] | 9.55
8 | TACACAAATATATATATATATATATATATATATATA [XGTACX_negctrl_site305] | 9.89
9 | TTTATTAATAATTATACACACATATAAAATGAATAA [CACACA_site1359] | 7.01
10 | AAAGAATTATATAAGGTGCACGAATGTTTCTTTAAT | 10.9
11 | TATAAACGCACCTACACACACAACGTAAATGCATTG [CACACA_site7120] | 10.6
12 | TATGGAAGAAAATATACACACAAAAAAAAAAAATGG [CACACA_site4924] | 6.99
13 | AATTTTGGAACGTGCACACATATGTAATATATATAT [CACACA_site3067] | 10.1
14 | TAATTACACTTTAAAAGTACATATATAATAACATTA [XGTACX_site379] | 7.04
15 | CCCCCCCACGAACACACACACATACATACCACATAT [CACACA_site7149] | 9.05
16 | TGAACAGGTCATAATTTACACACTATATATTTTATT [CACACA_site8123] | 6.87
17 | ATTTATATTACCCTTGCATGTAGGTGCAATTTTTTT [TGCATGCA_site757] | 11
18 | CTTTGTAGTATATTAACACACAACTGTTTATAATAT [CACACA_site6038] | 7.05
19 | TCCTTATATTTGCACACACACACAAGAAAATGAAAA [CACACA_site6613] | 8.3
20 | GCTTTAATCTGAAAGTGTACAGATAATATATTTATA [XGTACX_site2462] | 7.15
21 | ATATAAATGATATGTACACACATTTATATATATAAA [CACACA_site3475] | 7.04
22 | TATGTACAGACATATACACACCTCTATAATCTATAT [CACACA_site6482] | 7.09
23 | AAATTAAATAAATTTACACACTAAAAATTACATATA [CACACA_site1054] | 6.88
24 | TTATATTAATTTTGTTGTACTATTTGTGCATTAAAT [XGTACX_site4790] | 7.42
25 | AAACAAAAAATATATACACACTAAACATAAAAAAAA [CACACA_site4185] | 6.86
26 | AAAAAAAGAAAAATTGCACACACTTATAAAAATATA [CACACA_site4014] | 6.99

Row | Sequence | gcPBM binding intensity (ln)
27 | ATTATATAACAAAATAGTACATATATTTATTACATC [XGTACX_site336] | 6.99
28 | GGAAAAATATAATATGCATGTTATTATTTTTTTATA [TGCATGCA_site836] | 6.77
29 | GTATATATATATATATATATATATTTTTATTTATTT [CACACA_negctrl_site589] | 7.42
30 | TATATTAACAAAATGGTGCAATAATTTCTATATTAT [GTGCAC_site9857] | 10.4
31 | AAGTAGTGTTAATACTGTACTTATATTTTTTATTAT [XGTACX_site8264] | 6.92
32 | CATATTCCCCCCCACACACACACACCCATACATACC [CACACA_site2303] | 10.2
33 | TTATACAGATATTTAACACACATTTTATAAAGTGCC [CACACA_site4851] | 6.87
34 | TTATTTTTATTATAAATTATAAAATATAAATAAATA [GTGCAC_negctrl_site616] | 6.79
35 | ATGCACTCATTGTGCACACGCATATTACGAAAAGAA [CACACA_site2638] | 10.2
36 | TAATATATTATAAACACATGCACATTAATAATAACT [TGCATGCA_site708] | 9.16
37 | AAATACTTAACATTGGTGCATATTTGTAAAATTATT [GTGCAC_site9515] | 10.7
38 | ATATTTTTATTTTCTTTACACACCACATAATTTTTT [CACACA_site4060] | 7.09
39 | TATTAAAAATGTTAAGTGCAAAAATAAAAATTGTGG [GTGCAC_site9854] | 7.71
40 | ATAATATATACTATATGTACATATCTTTTCCTCTTT [XGTACX_site5553] | 7.1
41 | TATGTGTGCAAAAACTGTACACATTAAAGGTATATA [XGTACX_site7627] | 7.54
42 | AACTGTACAATTTTTGTGCACAATAATTATTAATAT [GTGCAC_site9462] | 8.74
43 | AAAAAAAAAAGAAACACACACATTTGTCTATAATAT [CACACA_site7063] | 6.8
44 | AATATCATTATATAAGTGCATTTTTTAAAAGATAAA [GTGCAC_site9479] | 9.12
45 | TATTTTCTCGTTTGCATGCACCTTATTTTATGTGGT [GTGCAC_site9470] | 10.8
46 | TATTTACACCCATGCGCACACATAAATAAATAATAG [CACACA_site5350] | 8.34
47 | ACTCTATACATCTAATGTACATGGAAAAAAAAATTC [XGTACX_site733] | 7.28
48 | TTGTTCTTTTTTTTTTTATTTTTTAATTTGAAAAGA [CACACA_negctrl_site209] | 7.03
49 | TTAATTACACAAAAAAGTACTTGATATTGTTTATTA [XGTACX_site3449] | 6.85
50 | TATTAATATATAGTAGTGCAATAAAGATATACTGAA | 8.3
51 | TGATAAGTATACTAAAGTACATGAAAAATAACTTCC [XGTACX_site6908] | 6.87
52 | TTTATTTTATCATTTGCACACGCACGCCCACATAAA [CACACA_site353] | 7.85

Row | Sequence | gcPBM binding intensity (ln)
53 | GCACAAATATATATATATATATATATATATATATAT [GTGCAC_negctrl_site661] | 9.36
54 | ATTTTCACCTGAACGGTGCATATTTAATTTTAGGTT | 10.5
55 | AAACAAAAAAGAAACACACACTAATTAAATTTTCTT [CACACA_site4746] | 6.74
56 | ATATAAATTTTTTATGAACACACAAATACAGACACT [CACACA_site8848] | 7.37
57 | CATGTATTTTATATTACACACTAATATTATATATAT [CACACA_site1508] | 7.51
58 | TTCTCCTAATAGTTAGTGCACTACATAACTAAGAAA | 10.8
59 | AATATTGCACCATTTTGTACATAATATATTCAAATA [XGTACX_site475] | 10.7
60 | ACTGCGTTTTTACACGCGCACTGCAATGAACAATAT | 8.05
61 | TTTAAAATACAGAAGGTGCATTTAACATATTTGTAT | 10.6
62 | ATATATATATAAAGTTGTACATTTTTTATTTTTTCA [XGTACX_site7847] | 9.04
63 | CACCCTTTACACAAGGTGCATACTTTATTATATTTT [GTGCAC_site9778] | 10.6
64 | TATATATATATATGTGCACACATAATAAAAAAAAAA [CACACA_site3830] | 9.64
65 | TGATTCTTTTGTATCACACACACTTAGTTTAATTTT [CACACA_site2404] | 6.85
66 | AAGTGTATATAAAAATGTACATATTTCGATTTAAAT [XGTACX_site4161] | 7.11
67 | ATATACACCTGAGAGGTGCATATATATAAAATTTAC | 11.2
68 | AAAATAAAAATAAAAGCACACATAAATATATATATA [CACACA_site8409] | 8.73
69 | TATTCAGGTCCAATGGTGCAATATATTTTTGTAATA [GTGCAC_site9607] | 10.5
70 | TTTCTATATAGATTTGCACACATAAAAATGCTTATA [CACACA_site2390] | 7.18
71 | GAGAAATTTATACATACACACATATATATATTATAT [CACACA_site4038] | 7.16
72 | ATACAGTTGCATATGGTGCACGAATAATACACCTAT | 11.3
73 | ATAGTATCTGGTAGCTGTACGAGTCGTATAGTGCAG [XGTACX_site2542] | 8.25
74 | ATAATTATTTAATATATATATATTATTTCGAATGTT [GTGCAC_negctrl_site688] | 7.03
75 | ATGTATATATTTACGTGTACATATTCATGTGATATC [XGTACX_site5871] | 7
76 | AAATAAATAAATATACGTACATATATATAATATATA [XGTACX_site5124] | 7.23
77 | ATTATTAAAAATATGGGTACATATTATTGTTATATA [XGTACX_site1958] | 6.89
78 | AACTGTAAAAAATATAAACACACATAGAAATATATA [CACACA_site8002] | 7.01

Row | Sequence | gcPBM binding intensity (ln)
79 | TACCATAATCAATGCACACATAACAAAATATTATTA [CACACA_site2722] | 7.33
80 | AAAAAAAAAAAAAGTGCACACGATTTAAGGCCTATA [CACACA_site2823] | 10.9
81 | AAAAATAAAAGGTGTGCACACAAAAATATATATATA [CACACA_site8507] | 8.89
82 | TACAAATATATATGCACACACATATACATACAGATA [CACACA_site5238] | 7.27
83 | AAAAAAAAAAAAAAAGTGCATATATAAATATTGTAT [GTGCAC_site9459] | 9.58
84 | AAAAAAAAAAAAAAAGTGCACTGAAAATATATTGAA [GTGCAC_site9395] | 10.9
85 | GCAATTTTTTTTAAGAGTACTAATATATTATAGTGG [XGTACX_site7316] | 7.11
86 | TTTTGTTTATTATGATTCAAAATGATTTTATCTTTG [TGCATGCA_negctrl_site425] | 6.71
87 | AAAGAAATAAGGTGCACACATATACATATATATATA [CACACA_site429] | 11.9
88 | CATATAAAAAATATGGTGCAGTTTTTTTTTTTTTTT | 10.4
89 | ATTTTATATAATACATGTACAAAAGTTTAAATTTAT [XGTACX_site6196] | 7.13
90 | TTTTATATTCCACAAAAAATTATATAATAATAGAAC [CACACA_negctrl_site1741] | 7.26
91 | ACATTAAAAAATTGTTTGCACTATATAAAATATTAA [GTGCAC_site9728] | 8.2
92 | TTTTTTTTTTCTTAGGTGCAAAAAATAAGTATATAT [GTGCAC_site9394] | 10.1
93 | CTTTCGGTTGGAGAGGTGCGCTTCTCCTTTATAATA | 11
94 | AAAAAAAAAATACAGGTGCAATAAGAAAAAAATGGT | 10.2
95 | CTGTCTGCAGATATGGTGCATTTGTAAGATCTTACA [GTGCAC_site9870] | 10.4
96 | GACTGAACAACATAATGTACATTTATAAGTATATAT [XGTACX_site3813] | 7.15
97 | TTTTTTAAATATATGGTGCATAGAAAGATATTATAC [GTGCAC_site9984] | 10
98 | AAAAAAAAAATATTTGAACACACGAGGATATATAAA [CACACA_site139] | 6.89
99 | ATTATGCACCAACACACACACACACCCCTAAAAAAT [CACACA_site2568] | 10.8
100 | TACAAAAAAGAAGATATTCAAACAAAAACAAAAAAA [CACACA_negctrl_site1126] | 6.8
101 | ATGTTTTAATGAGGTTTGCACTATATTTTAATGAAC | 8.64
